Laboratory results reported in PubChem BioAssay (NCATS).
Several values for one entry are separate records, joined by “and”; a condition that tells them apart may be missing. Identical values can stand only once. Inconclusive results are not listed. Activity calls are given as the source filed them. Calls follow the shape of the dose curve; as a rule, active = well fitted inhibition curve with a large enough effect; inconclusive = small, poorly fitted or top-dose-only effect; inactive = flat fitted curve, though single readings scatter.

How the values were obtained:
[1] = system: CRL-7250; test: Cytotoxic Profiling of Annotated Libraries Using Quantitative High-Throughput Screening (AID 1296008); conditions: Five cell lines viability, CellTiter-Glo ATP luminescence, 48-72 h; max response: stronger effect = lower value; as to max response: % is scaled to controls: 0 for no effect and ±100 for the full control effect
In short: (§1)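 Cytotoxicity was measured as CellTiter-Glo ATP luminescence, read after 10 min at room temperature. Compound treatment of the cells lasted 48 or 72 hr at 37 degrees Celsius in a qHTS format.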

[2] = system: HEK293; test: as above; conditions: Five cell lines viability, CellTiter-Glo ATP luminescence, 48-72 h; max response: stronger effect = lower value
In short: as §1

[3] = system: TAB165; test: qHTS profiling for inhibitors of Plasmodium falciparum proliferation (AID 504749);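 also: 0% = DMSO vehicle and full inhibition = artemisinin control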; conditions: P. falciparum in erythrocytes, SYBR Green DNA, 72 h; series mostly up to 28.7 µM
In short: (§2)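 Infected RBCs, 0.3% parasitemia/2.5% Hct final; cpd 72 h, 37 C, 5% CO2; lysis buffer with saponin/triton/SYBR Green I, o/n RT dark; FI 485/535; norm. to artemisinin (0.29 uM) and DMSO.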

[4] = system: W2; test: as above; conditions: P. falciparum in erythrocytes, SYBR Green DNA, 72 h; series mostly up to 28.7 µM
In short: as §2

[5] = system: HaCat; test: Cytotoxic Profiling of Annotated Libraries Using Quantitative High-Throughput Screening (AID 1296008); conditions: Five cell lines viability, CellTiter-Glo ATP luminescence, 48-72 h; max response: stronger effect = lower value; as to max response: % is scaled to controls: 0 for no effect and ±100 for the full control effect
In short: as §1

[6] = system: KB-3-1; test: as above; conditions: Five cell lines viability, CellTiter-Glo ATP luminescence, 48-72 h; max response: stronger effect = lower value
In short: as §1

[7] = system: NIH3T3; test: as above; conditions: Five cell lines viability, CellTiter-Glo ATP luminescence, 48-72 h; max response: stronger effect = lower value
In short: as §1

[8] = system: HACAT; test: qHTS assay to identify novel small-molecules to repurpose for Merkel cell carcinoma treatment (AID 1296009); conditions: MCC and control cell lines, CellTiter-Glo viability, 72 h; at 44.8 µM (top of the series) unless noted
In short: (§3)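 72 hr, 37 degree celsius; NPC 8-pt / MIPE 11-pt dose response; compound pinned in DMSO; CellTiter-Glo, 10 min RT, luminescence; normalized to no-cell and DMSO controls.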

[9] = system: HEK293T; test: as above; conditions: MCC and control cell lines, CellTiter-Glo viability, 72 h; at 44.8 µM (top of the series)
In short: as §3

[10] = system: CRL-7250; test: as above; conditions: MCC and control cell lines, CellTiter-Glo viability, 72 h; at 44.8 µM (top of the series) unless noted
In short: as §3
Also: nearly all actives have a fitted effect of over 60% in size.

CC[C@]1(O)CC[C@H]2[C@@H]3CCC4=CCCC[C@@H]4[C@H]3CC[C@@]21C
inactive: max response [1] -110% | max response [2] -119%

O=C(O)c1nn(Cc2ccc(Cl)cc2Cl)c2ccccc12
inactive: Potency [3] | Potency [4] | max response [1] -5.04% and -7.58% | max response [2] -10.4% | outcome [2] | max response [5] -0.99% | outcome [5] | max response [6] 4.9% and -9.13% | max response [7] -6.41% | outcome [7] | outcome [8] | outcome [9]

CCC1(c2ccccc2)CCC(=O)NC1=O (stereo not drawn)
inactive: Potency [3] | outcome [1] | max response [2] -5.95% | max response [5] -1.76% | max response [6] -6.95% | max response [7] 4.7% | outcome [10]

CNC(C)Cc1ccccc1OC (stereo not drawn)
inactive: max response [1] -10.9% | max response [2] -10.8% | max response [5] -16.5% | max response [6] 2.15% | max response [7] -6.74%

CN(C)CCc1c[nH]c2ccccc12
inactive: max response [1] 2.04% | max response [2] -13.9% | max response [5] 4.72% | max response [6] -5.51% | max response [7] 2.6%

COP(=S)(OC)Oc1ccc(S(N)(=O)=O)cc1
inactive: outcome [1] | max response [2] -8.17% | outcome [5] | max response [6] 0.165% | max response [7] -5.5% | outcome [10] | outcome [8]

CC(Cc1ccc2c(c1)OCO2)NO (stereo not drawn)
inactive: max response [1] -0.759% | max response [2] -1.22% | max response [5] -1.01% | max response [6] -9.46% | max response [7] 3.02%

CCC(=O)OC1(c2ccccc2)CCN(C)CC1
inactive: max response [1] -2.3% | max response [2] -12.2% | max response [5] -5.78% | max response [6] 2.4% | max response [7] -0.056%
